Experimental data from PubChem BioAssay (Tox21).
Values joined by “and” are separate entries in the source; they are usually repeats but may differ in a detail not shown here. Equal entries are not always repeated. Records with an inconclusive call do not appear. Where a call stands in place of a potency, no number is given. The source holds several records for some structures; these can differ, active in one and inactive in another. Active and inactive are the calls of the source. Unless noted, calls come from the whole dose curve; as a rule, active = well fitted curve in the direction sought with a large enough effect in the repeat runs; inconclusive = weak or mixed curves; inactive = no such curve, though single readings can be large; an effect the other way counts as inactive or inconclusive.

Assays:
[1] = qHTS assay to identify small molecule antagonists of the estrogen related receptor (ERR) signaling pathway from Tox21 library - cell viability counter screen (AID 1224834); note: nearly all actives have a fitted effect of over 30% in size; note: potency is the fitted concentration of half-maximal effect
Summary of the method: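 ERR cells, 2,000/well; 6 h settle at 37 C/5% CO2; pin-tool compound transfer in DMSO; 17.5 h at 37 C; CellTiter-Fluor, 30 min; fluorescence intensity.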

[2] = molecular target: Luciferin 4-monooxygenase (Photinus pyralis) (UniProt P08659); experiment: qHTS assay to identify small molecule inhibitors of firefly luciferase (AID 1224835); note: nearly all actives have a fitted effect of over 25% in size; note: potency is the fitted concentration of half-maximal effect
Luciferin 4-monooxygenase (Photinus pyralis), sequence (P08659 whole entry, looked up): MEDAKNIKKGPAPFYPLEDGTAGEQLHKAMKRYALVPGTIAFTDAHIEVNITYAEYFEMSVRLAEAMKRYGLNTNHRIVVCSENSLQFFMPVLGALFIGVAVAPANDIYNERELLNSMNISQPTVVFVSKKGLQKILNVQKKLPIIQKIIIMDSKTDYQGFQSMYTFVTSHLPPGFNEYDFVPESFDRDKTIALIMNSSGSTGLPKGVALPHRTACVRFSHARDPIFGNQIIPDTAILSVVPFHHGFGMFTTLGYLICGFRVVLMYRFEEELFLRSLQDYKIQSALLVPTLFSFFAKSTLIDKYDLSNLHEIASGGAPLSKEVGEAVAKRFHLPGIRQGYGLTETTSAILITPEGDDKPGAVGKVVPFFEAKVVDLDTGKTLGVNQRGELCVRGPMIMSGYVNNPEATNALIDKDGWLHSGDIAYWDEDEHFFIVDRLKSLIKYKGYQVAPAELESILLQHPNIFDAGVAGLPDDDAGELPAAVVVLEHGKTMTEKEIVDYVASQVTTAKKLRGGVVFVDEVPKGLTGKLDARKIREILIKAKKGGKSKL
Summary of the method: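 Biochemical qHTS: compounds run as interplate titrations against purified firefly enzyme, with D-luciferin and ATP each at its KM concentration. Light output recorded by CCD imaging.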

[3] = qHTS assay to identify small molecule antagonists of the constitutive androstane receptor (CAR) signaling pathway - cell viability counter screen (AID 1224837); note: nearly all actives have a fitted effect of over 45% in size
Summary of the method: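 Viability was measured with CellTiter-Fluor in a HepG2 line carrying stably transfected hCAR and a CYP2B6-2.2kb construct. Cells were exposed for 23 hr at 37 C to 15 compound concentrations with 50 nM CITCO as agonist.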

[4] = molecular target: Nuclear receptor subfamily 1 group I member 3 (Homo sapiens) (UniProt Q14994); experiment: qHTS assay to identify small molecule antagonists of the constitutive androstane receptor (CAR) signaling pathway (AID 1224838);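 note: HepG2 cells stably expressing hCAR with CYP2B6 luciferase reporter stimulated by CITCO; nearly all actives have a fitted effect of over 40% in size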; note: potency is the fitted concentration of half-maximal effect
Nuclear receptor subfamily 1 group I member 3 (Homo sapiens), sequence (Q14994 whole entry, looked up): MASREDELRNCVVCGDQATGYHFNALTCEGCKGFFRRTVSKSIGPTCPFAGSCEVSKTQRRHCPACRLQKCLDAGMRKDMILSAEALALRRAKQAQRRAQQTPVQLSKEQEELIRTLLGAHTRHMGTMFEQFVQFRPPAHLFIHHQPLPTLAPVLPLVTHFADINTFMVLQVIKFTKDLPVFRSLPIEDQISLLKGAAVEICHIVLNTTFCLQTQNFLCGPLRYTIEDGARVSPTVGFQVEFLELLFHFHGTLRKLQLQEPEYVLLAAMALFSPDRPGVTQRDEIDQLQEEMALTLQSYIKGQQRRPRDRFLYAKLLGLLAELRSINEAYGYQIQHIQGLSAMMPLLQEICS
Summary of the method: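 Antagonist mode used CITCO at a final 50 nM to activate CAR in human hepatoma HepG2 cells carrying stable hCAR and a 2.2 kb CYP2B6 promoter-luciferase construct. Compounds were tested at 15 concentrations over 24 h, with luminescence as the end point.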

[5] = molecular target: Nuclear receptor subfamily 1 group I member 3 (Homo sapiens) (UniProt Q14994); experiment: qHTS assay to identify small molecule agonists of the constitutive androstane receptor (CAR) signaling pathway (AID 1224839); note: nearly all actives have a fitted effect of over 15% in size; note: potency is the fitted concentration of half-maximal effect
Summary of the method: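 Cells were plated and incubated 4 hrs, then dosed with compounds at 15 concentrations. PK11195 was added to 0.75 uM final. After 24 hrs at 37 C, luciferase luminescence was measured.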

[6] = molecular target: Thyrotropin receptor (Homo sapiens) (UniProt P16473); experiment: qHTS assay to identify small molecule agonists of the thyroid stimulating hormone receptor (TSHR) signaling pathway (AID 1224843; calls by dose curve; note: nearly all actives have a fitted effect of over 45% in size)
Thyrotropin receptor (Homo sapiens), sequence (P16473 whole entry, looked up): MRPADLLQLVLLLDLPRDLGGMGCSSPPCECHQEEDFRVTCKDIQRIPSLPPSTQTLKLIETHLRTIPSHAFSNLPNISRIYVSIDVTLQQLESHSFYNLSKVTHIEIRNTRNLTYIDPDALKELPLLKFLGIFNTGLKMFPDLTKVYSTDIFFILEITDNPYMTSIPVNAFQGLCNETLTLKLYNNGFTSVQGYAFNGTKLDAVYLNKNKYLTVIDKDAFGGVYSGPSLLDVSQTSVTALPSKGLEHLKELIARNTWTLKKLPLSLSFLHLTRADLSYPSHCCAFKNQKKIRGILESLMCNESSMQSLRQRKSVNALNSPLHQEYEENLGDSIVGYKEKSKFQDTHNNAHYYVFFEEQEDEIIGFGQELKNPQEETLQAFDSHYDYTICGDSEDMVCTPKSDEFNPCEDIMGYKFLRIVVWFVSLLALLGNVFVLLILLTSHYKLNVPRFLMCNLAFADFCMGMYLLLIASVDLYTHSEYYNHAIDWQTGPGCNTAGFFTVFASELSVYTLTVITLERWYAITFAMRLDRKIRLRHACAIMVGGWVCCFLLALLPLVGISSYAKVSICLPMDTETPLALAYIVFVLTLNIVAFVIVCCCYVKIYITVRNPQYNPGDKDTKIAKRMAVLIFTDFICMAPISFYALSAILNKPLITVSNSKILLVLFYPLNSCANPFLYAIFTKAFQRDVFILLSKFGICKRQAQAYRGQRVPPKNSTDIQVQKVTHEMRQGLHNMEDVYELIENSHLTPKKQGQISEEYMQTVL
Summary of the method: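 Agonist-mode screen: TSHR HEK293 cells received test chemicals for half an hour at room temperature, then HTRF cAMP detection reagents for one hour prior to fluorescence measurement. Each chemical ran as a 15-concentration series, triplicated.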

[7] = qHTS assay to identify small molecule agonists of the hypoxia (HIF-1) signaling pathway - cell viability counter screen (AID 1224844; calls by dose curve; note: nearly all actives have a fitted effect of over 50% in size; note: potency is the fitted concentration of half-maximal effect)
Summary of the method: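 Cytotoxicity was measured in parallel with the HRE-driven beta-lactamase readout: after 17 hrs of compound exposure at 37C, HRE-bla ME-180 cells received CellTiter-Glo and luminescence was recorded 30 min later.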

[8] = qHTS assay to identify small molecule agonists of H2AX (AID 1224845; active = well fitted activation curve with a large enough effect in the signal ratio in the repeat runs, not every such curve was filed as active; the % refers to the signal ratio)
Summary of the method: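 Wild-type CHO-K1 cells, plated overnight, exposed 3hr at 37C to 15 concentrations (0.76% DMSO final). Lysed, then HTRF anti-pH2AX (S139) cryptate and anti-H2AX-d2 antibodies, 24 hr room temperature; 665/620 nm emission read.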

[9] = qHTS assay to identify small molecule agonists of H2AX - cell viability counter screen (AID 1224847; calls by dose curve; note: nearly all actives have a fitted effect of over 30% in size; note: potency is the fitted concentration of half-maximal effect)
Summary of the method: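 Cytotoxicity counter screen in wild-type CHO-K1 cells: a 3 hr compound treatment at 37C across 15 concentrations, followed by CellTiter-Glo luminescence to gauge viable cells.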

[10] = qHTS RealTime-Glo MT Cell Viability Assay in HepG2 cells - 24 hour (AID 1224867); note: nearly all actives have a fitted effect of over 50% in size; note: potency is the fitted concentration of half-maximal effect
Summary of the method: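 Luminescence read-out: viable HepG2 cells reduce a prosubstrate to a NanoLuc substrate, giving a signal proportional to live cell number. Reads taken at 0, 8, 16, 24, 32 and 40 h of compound exposure at 37 C.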

[11] = A CellTox Green Cytotoxicity Assay to monitor cytotoxicity in HEK293 cells - 0 hour (AID 1224869); note: nearly all actives have a fitted effect of over 50% in size; note: potency is the fitted concentration of half-maximal effect
Summary of the method: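 Cells (HEK293, 600/well) and dye reagent are dispensed together. After 5 h at 37 C, 23 nL compound is pinned in. Plates stay at 37 C for 40 h with fluorescence read at 0h, 8h, 16h, 24h, 32h and 40h.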

[12] = qHTS assay to identify small molecule antagonists of the estrogen related receptor signaling pathway with the pleiotropic PPARgamma coactivator (PGC) from Tox21 10K library (AID 1224841; call rule not given here; note: actives are mostly falling curves and most rising ones were filed inactive; nearly all actives have a fitted effect of over 50% in size)
Summary of the method: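 Steps: plate 2,000 PGC/ERR cells per well; incubate 6 h at 37 C with 5% CO2; transfer compounds from DMSO stocks by pin tool; incubate 18 h at 37 C; add One-Glo; measure luminescence 30 min later.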

[13] = qHTS assay to identify small molecule agonists of the estrogen related receptor signaling pathway with the pleiotropic PPARgamma coactivator (PGC) from Tox21 10K library (AID 1224842); note: nearly all actives have a fitted effect of over 15% in size; note: potency is the fitted concentration of half-maximal effect
Summary of the method: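 PGC/ERR reporter cell line, 2,000 cells per well, incubated 6 h at 37 C before 23 nL compound in DMSO was added. After 18 h at 37 C, One-Glo luminescence read following 30 min at room temperature.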

[14] = qHTS assay to identify small molecule agonists of the hypoxia (HIF-1) signaling pathway (AID 1224846; active = well fitted activation curve with a large enough effect in the signal ratio in the repeat runs, not every such curve was filed as active; the % refers to the signal ratio)
Summary of the method: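 Compounds from the Tox21 10K library, dissolved in DMSO, are tested for induction of a hypoxia response element–controlled beta-lactamase reporter in ME-180 cells. Exposure lasts 17 hrs at 37C after a 5 hr settling period, followed by CCF4-AM FRET substrate.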

[15] = qHTS assay to identify small molecule antagonists of the estrogen related receptor (ERR) signaling pathway from Tox21 library (AID 1224848); note: nearly all actives have a fitted effect of over 50% in size
Summary of the method: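 Quantitative high-throughput format: ERR reporter cells (2,000/well) pre-incubated 6 h, treated 18 h at 37 C with compounds in DMSO alongside positive and negative controls, then read by ONE-Glo luminescence.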

[16] = qHTS assay to identify small molecule agonists of the estrogen related receptor (ERR) signaling pathway from Tox21 library (AID 1224849; calls by dose curve; note: nearly all actives have a fitted effect of over 15% in size); settings: ERR reporter cell line, ONE-Glo luciferase, 18 h; at 92.4 µM (top of the series)
Summary of the method: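 Cells carrying the ERR reporter were plated and allowed to settle for 6 h, exposed to library compounds for 18 h at 37 C, then lysed with ONE-Glo and luminescence measured.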

[17] = qHTS RealTime-Glo MT Cell Viability Assay in HEK293 cells - 32 hour (AID 1224868); note: nearly all actives have a fitted effect of over 50% in size; note: potency is the fitted concentration of half-maximal effect
Summary of the method: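 Nonlytic real-time viability readout: viable cells convert prosubstrate to NanoLuc substrate, giving luminescence proportional to live cell number. HEK293, 600 cells/well, compound added after 5 h, continuous culture at 37 C.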

[18] = qHTS assay to identify small molecule antagonists of the estrogen related receptor signaling pathway with the pleiotropic PPARgamma coactivator (PGC) from Tox21 10K library - cell viability counter screen (AID 1224840; active = well fitted cell-killing curve with a large enough effect in the repeat runs, not every such curve was filed as active; note: nearly all actives have a fitted effect of over 40% in size; note: potency is the fitted concentration of half-maximal effect)
Summary of the method: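 Multiplexed viability counter screen in the PGC/ERR cell line: cells treated with DMSO-dissolved compounds for 17.5 hours at 37 C, then viability measured as CellTiter-Fluor fluorescence.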

[19] = qHTS assay to identify small molecule agonists of the constitutive androstane receptor (CAR) signaling pathway - cell viability counter screen (AID 1224836); note: nearly all actives have a fitted effect of over 45% in size
Summary of the method: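 Cells were seeded and incubated 4 hrs. Compounds were added across 15 concentrations together with PK11195 at 0.75 uM final. Plates were incubated 23 hrs at 37 C. CellTiter-Fluor was added and fluorescence measured.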

O=C(O)c1ccccc1Nc1cccc(C(F)(F)F)c1
Potency [1]: inactive | Potency [2]: inactive | Potency [3]: inactive | Potency [4]: inactive | Potency [5]: inactive | Potency [6]: inactive | Potency [7]: inactive | outcome [8]: inactive | Potency [9]: inactive | Potency [10]: inactive | Potency [11]: inactive

NC=O
Potency [1]: inactive | Potency [2]: inactive | Potency [3]: inactive | Potency [12]: inactive | Potency [13]: inactive | Potency [7]: inactive | outcome [8]: inactive | Potency [14]: inactive | Potency [9]: inactive | Potency [15]: inactive | activity change, positive = activation [16]: 6.78% (inactive) and -1.46% (inactive) | Potency [10]: inactive | Potency [17]: inactive | Potency [11]: inactive

CCCCNS(=O)(=O)c1ccccc1
Potency [1]: inactive | Potency [2]: inactive | Potency [3]: inactive | Potency [18]: inactive | Potency [6]: inactive | Potency [7]: inactive | outcome [8]: inactive | Potency [14]: inactive | Potency [10]: inactive | Potency [17]: inactive and 4.36 µM (active) | Potency [11]: inactive

CC(C)=CCCC(C)CCO (stereo not given)
Potency [1]: inactive | Potency [2]: inactive | Potency [3]: inactive | Potency [18]: inactive | Potency [6]: inactive | Potency [7]: inactive | outcome [8]: inactive | Potency [14]: inactive | Potency [9]: inactive | Potency [10]: inactive | Potency [11]: inactive

CCCCCCCCCCCO
Potency [1]: inactive | Potency [19]: inactive | Potency [3]: inactive | Potency [4]: inactive | Potency [5]: inactive | Potency [18]: inactive | Potency [12]: inactive | Potency [13]: inactive | Potency [6]: inactive | Potency [7]: inactive | outcome [8]: inactive | Potency [14]: inactive | Potency [9]: inactive | Potency [15]: inactive | activity change, positive = activation [16]: -4.02% (inactive) and 0.762% (inactive) | Potency [10]: inactive | Potency [17]: inactive | Potency [11]: inactive

O=c1oc(=O)c2cc3c(=O)oc(=O)c3cc12
Potency [1]: inactive | Potency [2]: inactive | Potency [3]: inactive | Potency [4]: inactive | Potency [5]: inactive | Potency [12]: inactive | Potency [13]: inactive | Potency [7]: inactive | outcome [8]: inactive | Potency [14]: inactive | Potency [9]: inactive | Potency [15]: inactive | activity change, positive = activation [16]: 1.24% (inactive) and 2.94% (inactive) | Potency [10]: inactive | Potency [17]: inactive | Potency [11]: inactive

CCCCC(CC)COP(=O)(OCC(CC)CCCC)OCC(CC)CCCC (stereo not given)
Potency [1]: inactive | Potency [2]: inactive | Potency [3]: inactive | Potency [4]: inactive | Potency [5]: inactive | Potency [6]: inactive | Potency [7]: inactive | outcome [8]: inactive | Potency [14]: inactive | Potency [9]: inactive | Potency [10]: inactive | Potency [17]: inactive | Potency [11]: inactive

CCC(C)OC(=O)c1ccc(O)cc1 (stereo not given)
Potency [1]: inactive | Potency [19]: inactive | Potency [3]: inactive | Potency [4]: inactive | Potency [5]: 61.5 µM (active) and 54.5 µM (active) | Potency [12]: inactive | Potency [6]: inactive | Potency [7]: inactive | outcome [8]: inactive | Potency [14]: inactive | Potency [9]: inactive | Potency [15]: inactive | activity change, positive = activation [16]: 6.7% (active) | Potency [10]: inactive | Potency [11]: inactive

O=C(/C=C/C=C/c1ccc2c(c1)OCO2)N1CCCCC1
Potency [2]: 5.04 µM (active) and 6.33 µM (active) | Potency [19]: inactive | Potency [3]: inactive | Potency [4]: inactive | Potency [5]: 1.73 µM (active) and 3.86 µM (active) | Potency [12]: inactive | Potency [13]: 17.3 µM (active) and 9.69 µM (active) | Potency [6]: inactive | Potency [7]: inactive | Potency [9]: inactive | Potency [15]: inactive | activity change, positive = activation [16]: 24.4% (active) and 12.9% (active) | Potency [10]: inactive | Potency [17]: 55.1 µM (active) | Potency [11]: inactive

CN(C)CCC=C1c2ccccc2CCc2ccccc21
Potency [1]: 68.6 µM (active) and 48.6 µM (active) and inactive | Potency [2]: inactive | Potency [4]: 48.6 µM (active) | Potency [5]: inactive | Potency [18]: 48.6 µM (active) and inactive | Potency [7]: 38.9 µM (active) | outcome [8]: inactive | Potency [9]: 113 µM (active) and inactive | Potency [10]: inactive and 43.6 µM (active) | Potency [11]: inactive

O=C(OCc1ccccc1)c1ccccc1O
Potency [1]: inactive | Potency [2]: 17.7 µM (active) and 12.6 µM (active) | Potency [3]: inactive | Potency [6]: inactive | Potency [7]: inactive | outcome [8]: inactive | Potency [14]: inactive | Potency [9]: inactive | Potency [10]: inactive | Potency [17]: inactive | Potency [11]: inactive

CN(C)c1nc(N(C)C)nc(N(C)C)n1
Potency [1]: inactive | Potency [2]: inactive | Potency [3]: inactive | Potency [4]: inactive | Potency [18]: inactive | Potency [6]: inactive | Potency [7]: inactive | outcome [8]: inactive | Potency [9]: inactive | Potency [10]: inactive | Potency [11]: inactive

Nc1ncnc2nc[nH]c12
Potency [1]: inactive | Potency [2]: inactive | Potency [3]: inactive | Potency [4]: inactive | Potency [5]: inactive | Potency [12]: inactive | Potency [13]: 54.5 µM (active) | Potency [6]: inactive | Potency [7]: inactive | outcome [8]: inactive | Potency [15]: inactive | activity change, positive = activation [16]: 111% (active) | Potency [10]: inactive | Potency [17]: inactive | Potency [11]: inactive

Nc1ccccc1N
Potency [2]: 8.15 µM (active) and 1.78 µM (active) | Potency [4]: inactive | Potency [5]: 24.3 µM (active) | Potency [18]: inactive | Potency [7]: 43.6 µM (active) | Potency [14]: inactive | Potency [9]: inactive | Potency [10]: inactive | Potency [11]: 50.1 µM (active)

Cc1ncc[nH]1
Potency [1]: inactive | Potency [2]: inactive | Potency [3]: inactive | Potency [18]: inactive | Potency [6]: inactive | Potency [7]: inactive | outcome [8]: inactive | Potency [14]: inactive | Potency [9]: inactive | Potency [10]: inactive | Potency [11]: inactive

COc1cc([C@@H]2c3cc4c(cc3[C@H](O)[C@H]3COC(=O)[C@H]23)OCO4)cc(OC)c1OC
Potency [2]: inactive | Potency [4]: 48.5 nM (active) and 59.6 nM (active) | Potency [5]: inactive | Potency [6]: inactive | Potency [7]: inactive | outcome [8]: inactive | Potency [14]: inactive | Potency [10]: inactive | Potency [11]: inactive
